The results in this text go back to PubChem BioAssay (NCI).

Each structure is given as a SMILES string. The panel holds about 83,000 compounds, 20% with a hit somewhere; the sample as a whole holds those more often.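 48-hour exposure, single concentration, 96-well plates; percent growth endpoint where 0 means no net growth. Active: below 10.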 Values without a mark were called inactive. Calls of active or inactive are those of the source.

This assay deals with UO-31 renal. Kind of assay: NCI-60 one-dose screen, 48 h (100 = growth as untreated, 0 = no growth, -100 = all killed). The conditions noted are these: 10 µM. The protocol: Growth inhibition of the UO-31 human tumor cell line is measured as a screen for anti-cancer activity. Cells are grown in 96 well plates and exposed to the test compound for 48 hours. Compounds are tested at a single concentration, which is 10^-5 M for most compounds. The reported endpoint is percent growth (GI% or GIPRCNT), where numbers from 0 - 100% represent growth inhibition, and numbers from -100% - 0 represent cell death. For example, a value of 40 represents 60% growth inhibition. A value of 0 means no net growth occurred over the course of the experiment. A value of -40 indicates 40% of cells at the beginning of the experiment died by the end of the experiment. A value of -100 means all cells are dead at the end of the experiment.
NCI-60 Human Tumor Cell Lines Screen was performed using the standard one-dose NCI protocol, which is described in more detail at https://dtp.cancer.gov/discovery_development/nci-60/default.htm.
Compounds with GIPRCNT values below 10 were considered active. Activity score was based on GIPRCNT using the following formula: […]
Score is 0 for GIPRCNT values of 100 or above, 50 for GIPRCNT values of 0, and 100 for GIPRCNT values of -100.
Consider `CCOC(=O)Cn1c(=O)c2sc3ncccc3c2n2nnc(-c3ccccc3)c12`, for which the growth was 60.2%.
For `COc1cc(-c2nn(-c3ccc(NC(=O)NCCNS(=O)(=O)c4ccc(F)cc4)cc3)cc2-c2ccncc2)ccc1Cl` the value was 31.5%; for `O=C1/C=C/[C@@H](O)[C@@H]2C[C@@H](O)C[C@H]2/C=C/CCC[C@@H](C(F)(F)F)O1`, 47.6%.
Under `Cc1ccc(-c2c3c(N)nc(-c4cccnc4)nc3nc3c2c(C)nn3-c2ccccc2)cc1` stands 65.8%; under `CCOC(=O)c1cc(C(=O)c2ccc(F)cc2F)n2ccccc12`, 72.3%.
Regarding `O=C1OC(C(Cl)(Cl)Cl)OC1C(Cl)(Cl)Cl` (stereo not given), the growth was 89.4%.
For `CCn1c(SCCc2ccccc2)nnc1-c1nn(-c2ccc(Cl)cc2Cl)c(-c2ccc(Cl)cc2)c1C` the value was 53.5%.
`O=C(Nc1ccc(F)cc1)c1cc2ccccc2cc1O`: the growth is 63.9%.
Under `O=C(Nc1ccc(NS(=O)(=O)c2ccc(F)cc2)cc1)C12CC3CC(CC(C3)C1)C2` stands 75.1%; under `COc1ccc(-c2cc(-c3ccc(Cl)cc3)nc(SCCCC(=O)NO)n2)cc1`, -40.9% (active); under `OCC1OC(n2cnc3c(NCc4ccco4)ncnc32)C(O)C1O` (stereo not given), 20.4%.
Under `CN1CCN(C2=Nc3ccccc3Oc3ccc(Cl)cc32)CC1` stands 77.1%; under `Nc1ccc(/C=N/Nc2ccnc3c(O)cccc23)c2cccnc12`, 55.8%.
As for `COc1cc2cc(Oc3ccc(NC(=O)c4cccc(C(F)(F)F)c4)cc3)c(C)nc2cc1OC`, the growth was 22.8%.
For `Cc1ccc2nc(Cl)c(-c3nc4ccccc4o3)cc2c1` the value was 62.9%; for `Cc1cc(SC#N)cc(C(C)(C)C)c1O`, 93.6%.
Under `C[C@@H](O)[C@H]1C(=O)N2C(C(=O)O)=C(SC3CN[C@H](C(=O)N(C)C)C3)[C@H](C)[C@H]12` (stereo not given in full) stands 78.7%; under `OC[C@H]1OC([S-])[C@H](O)[C@@H](O)[C@@H]1O.[Au+]` (stereo not given in full), 99.4%.
Under `O[C@@H]1CO[C@H]2[C@@H]1OC[C@@H]2O` stands 106%; under `O=C(Nc1ccc(OS(=O)(=O)c2ccccc2)cc1)C1CCCCC1`, 96.7%; under `NS(=O)(=O)Oc1ccc(-c2ccc3sccc3c2)cc1`, 82.1%.
For `COc1ccc(-c2nn(-c3cccc(Cl)c3)cc2-c2c(C#N)c(=O)n3[nH]c(-c4ccc(C)cc4)nc3c2C#N)cc1`, the growth was 34.7%.
For `O=C(CC(CC(=O)c1ccccc1)c1ccccc1O)c1ccccc1`, the growth is 78.4%.
As for `CCN(CC)CCOC(=O)c1cc(OCc2ccccc2)c(OCc2ccccc2)c(OCc2ccccc2)c1`, the growth is 50.7%.
For `COc1cc(C(=O)/C=C/c2c[nH]c3ccccc23)cc(OC)c1OC` the value was 20.9%.
For `Nc1ncnc2c1ncn2C1(CO)OCC(O)C(O)C1O` (stereo not given) the value was 87.9%; for `COc1ccc(/C=C2\CCCC3=C2NC(N)=NC3c2ccc(OC)c(OC)c2)cc1OC` (stereo not given), 63%.
As for `C/C=C/CSC(C)(C)C(=O)NC`, the growth was 93.8%.
For `COc1ccc(Nc2cnc3cc(NS(=O)(=O)c4ccc(C)cc4)ccc3n2)cc1` the value was 59.3%; for `O=C(CCC(C(=O)c1ccccc1)c1ccccc1)c1ccccc1` (stereo not given), 72.1%.
On to `CCc1ccc(C2=NN(c3ccc(S(C)(=O)=O)cc3)C(=O)CC2)cc1`, for which the growth is 33.3%.
For `O=C(O)c1cc([N+](=O)[O-])ccc1Oc1ccccc1` the value was 83.5%; for `COc1ccc2cc(-c3nc4ccccc4s3)c(Cl)nc2c1OC`, 64%; for `COc1cc2cc(Oc3ccc(NC(=O)c4cc(C(F)(F)F)cc(C(F)(F)F)c4)cc3)c(C)nc2cc1OC`, 30.9%.
Under `CNC(=O)c1cn(C2CC2)c2cc(N3CCN(C(=O)c4cc(OC)c(OC)c(OC)c4)CC3)c(F)cc2c1=O` stands 79%; under `Nc1nc(-c2cccnc2)nc2c1sc(=S)n2-c1ccccc1`, 97.2%; under `CC(=O)OC/C=C(/C)C[P+](c1ccccc1)(c1ccccc1)c1ccccc1`, 61.1%.
On to `CCN(CC)CCN1c2nc3ccccc3cc2Sc2cc3ccccc3nc21`, for which the growth was -64.1% (active).
Turning to `CCOc1ccccc1/C=N\N=C\c1ccccc1O`, the growth was 52%.
Under `CCCCCOC(=O)Nc1nc(=O)n(C2O[C@H](C)[C@@H](O)[C@H]2O)cc1F` (stereo not given in full) stands 82.1%.
